# Assay outcomes (PubChem)
# Shown are actives, neighbours in structure and some others; about 2.9% of the full set was active somewhere.
# ATXN viability – viability counter-screen for ATXN expression inhibitors; hit rate 0.49% among 400,000; Potency, µM (highest dose often 56.7 µM), hits mostly cytotoxic; S2 cells (HEK-293 line with an ATXN2-luciferase reporter) viability, CellTiter-Fluor protease fluorescence, 24 h; also: nearly all actives have a fitted effect of over 40% in size
# Nrf2 block – blocks Nrf2 signaling; A549 ARE-Fluc reporter, luciferase luminescence, 18-24 h; Potency, µM (top dose mostly 46 µM), for the others: at the top dose activity change, negative = inhibition, actives largely listed as inhibitors; hit rate 2.1% among 360,000; AID 504444; also: % is scaled to controls: 0 for no effect and ±100 for the full control effect; nearly all actives have a fitted effect of over 60% in size
#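 A549 ARE_Fluc cells (5000/well, 5% FBS OPTI-MEM) pre-incubated 2 h, then treated with compounds 18-24 h at 37C/5% CO2 in concentration-response. CellTiter-Fluor viability read first; BugLite luciferase luminescence after 15 min at room temperature gives Nrf2 activity.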
# A549 tox – counter-screen for Nrf2 inhibitors: cytotoxicity in A549 cells. A549 ARE-Fluc cells, CellTiter-Fluor viability, 18-24 h. Potency, µM (series often up to 46 µM), without a hit: at the top dose activity change, negative = cytotoxicity, hits mostly inhibitors. hit rate 0.16% among 390,000; also: % is scaled to controls: 0 for no effect and ±100 for the full control effect
#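 A549 ARE_Fluc cells in 5% FBS OPTI-MEM were exposed to compounds in concentration-response for 18-24 h at 37 deg C. Viability was read by CellTiter-Fluor fluorescence (Ex 405/Em 525) after 30 min, before the luciferase read.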
# Nrf2 activator – activators of Nrf2 (ARE) signaling. AREc32 ARE-luciferase reporter (MCF7-derived line), luminescence, 24 h. Potency, µM (highest dose often 46.1 µM), without a hit: top-dose activation, actives largely listed as activators. hit rate 0.31% among 410,000. AID 624171; also: % of control where 0% means no effect; nearly all actives have a fitted effect of over 65% in size
#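 Steps: seed AREc32_Fluc cells (1000/well, 5% FBS OPTI-MEM); incubate overnight at 37 deg C; add 23 nL compound; incubate 24 hr; add Steady-Glo; hold 30 min RT; read luminescence.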
# ATXN2 expr inh – ATXN2 expression inhibition. hit rate 0.72% among 360,000. Potency, µM (highest dose often 57 µM), without a hit: at the highest dose activity change, negative = inhibition, usual class: inhibitors. HEK-293 ATXN2-luciferase reporter, luminescence, 24 h; also: % is scaled to controls: 0 for no effect and ±100 for the full control effect; nearly all actives have a fitted effect of over 55% in size
#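 ATXN2-luciferase reporter cells (luciferase flanked by upstream and downstream ATXN2 gene portions) were treated 24 h at 37 °C with compounds at up to 57 uM. SteadyGlo luminescence gave expression; GF-AFC fluorescence gave viability.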
# * marks the source's active call; other numbers are inactive results; i = inactive; ? = inconclusive; / = not tested or not shown; [ ] = another dose, or the depositor's remark. Calls follow the shape of the dose curve; as a rule, active = well fitted curve in the direction sought with a large enough effect; inconclusive = small, poorly fitted or top-dose-only effect, or another doubt; inactive = no such curve, though single readings can be large; an effect the other way counts as inactive or inconclusive. Potency is read from the fitted curve at half-maximal effect.
SMILES,ATXN viability,Nrf2 block,A549 tox,Nrf2 activator,ATXN2 expr inh
COc1ccc(C2/C=C\CN(C(=O)Nc3ccccc3)CC(=O)N2Cc2ccc(F)cc2)cc1 (configuration not stated),i,-8.9%,-0.6%,-0.4%,-22.0%
COC(=O)c1cnc(Nc2nc(C(N)COCc3ccccc3)cs2)nc1C(F)(F)F (configuration not stated),i,/,/,3.4%,-9.1%
Clc1ccc(-c2nc3cnccn3c2Nc2ccc3c(c2)OCO3)cc1,i,23.1µM*,?,-0.7%,-27.5%
COc1cc(NC(=O)c2cccc3c(-c4cnn(C)c4)coc23)cc(OC)c1OC,?,/,/,0.5%[9.22 µM],17.8µM*
Cc1ccc2oc(C(Cl)(Cl)Cl)cc(=O)c2c1,?,0.5%,?,22.4µM*,?
Cc1ccccc1S(=O)(=O)Cc1ccc(C(=O)NC2CC2)o1,i,20.6µM*,?,0.1%,/
O[C@H]1C[C@H](c2ccccc2)N(Cc2cccs2)C[C@@H]1n1cc(-c2ccc(F)cc2)nn1,31.6µM*,/,/,-2.7%,15.8µM*
O=C(Nc1ccccc1F)c1ccc(Cn2nc(N3CCN(c4ccccc4)CC3)ccc2=O)o1,?,20.6µM*,-19.6%,-0.7%,?
COC(=O)c1c(N)sc(C(=O)NCCc2ccccc2)c1C,i,?,0.0%,-2.0%,3.55µM*
COc1ccc(Cl)cc1NC(=O)Nc1cccc([N+](=O)[O-])c1C,?,13µM*,-18.0%,-0.3%,20µM*
CN(CCO)c1cc(Sc2nc3ccccc3s2)c2nonc2c1[N+](=O)[O-],14.1µM*,/,?,-2.5%,10µM*
CCc1ccc(-c2cc(C)no2)cc1S(=O)(=O)N1CCN(c2ccccn2)CC1,i,?,7.7%,-0.1%,-22.0%
Clc1nnc(NN=C2CCCC2)c2ccccc12,i,?,-1.5%,10µM*,9.6%
O=C(Nc1cn[nH]c1-c1nc2ccc(CN3CCOCC3)cc2[nH]1)NC1CC1,/,/,/,/,5.44µM*
COc1cccc(N2CCN(S(=O)(=O)c3ccc4c(c3)CC(C)N4C(=O)C3CC3)CC2)c1 (configuration not stated),i,?,-1.0%,-0.1%,-19.3%
CC(=O)OCC(NC(=O)C(COCc1ccccc1)NC(=O)OC(C)(C)C)C1OC(n2cc(F)c(=O)[nH]c2=O)C(OC(C)=O)C1OC(C)=O (configuration not stated),/,12.2%,-5.0%,/,/
Cc1cccc(S(=O)(=O)C(C#N)c2nc3ccccc3nc2N2CC(C)OC(C)C2)c1 (configuration not stated),i,16.4µM*,-23.2%,-0.3%,-37.4%
CCOCCCNC(=O)c1cc2c(=O)n(CC)c3ccccc3c2s1,i,?,0.5%,0.6%,0.0%
O=C(NCCc1c[nH]c2ccccc12)OCCCCOC(=O)NCCc1c[nH]c2ccccc12,17.8µM*,?,-19.2%,0.3%,?
O=S(=O)(c1ccccc1F)N1CCN(c2nc(-c3cccs3)nc3ccccc23)CC1,/,-7.0%,-0.4%,/,/
CCc1ccc(-n2c(=O)c3cccnc3n2CC(=O)Nc2cc(OC)ccc2OC)cc1,/,10.0%,6.0%,-0.6%,/
O=[N+]([O-])c1cccnc1N1CCN(Cc2ccc3c(c2)OCO3)CC1,i,2.7%,-1.3%,0.0%,-14.7%
Cc1ccc(/C(N)=N/OC(=O)c2ccco2)cc1,?,?,0.0%,24.5%,34.0%
CCOc1c(CNCCSc2nnnn2C)cccc1OC,i,1.4%,-11.8%,-1.2%,-0.8%
O=C(Nc1cccc(F)c1)c1ccco1,i,9.4%,-3.4%,10µM*,12.5%
SMILES,ATXN viability,Nrf2 block,A549 tox,Nrf2 activator,ATXN2 expr inh
CCCn1c(C)cc(C(=O)CN2C(=O)c3ccccc3C2=O)c1C,?,?,3.1%,0.2%,-26.1%
O=C(Nc1ccccc1O)c1ccc(C(=O)c2ccccc2)o1,i,16.3%,-0.1%,12.6µM*,7.4%
CCC1CN(CCC(=O)NC2CCOC(C)(C)C2)Cc2cc(OC)ccc2O1 (configuration not stated),i,/,/,/,/
Cc1ccc(NS(=O)(=O)c2ccc3c(c2)N(C)CCO3)cc1,i,25.9µM*,-5.9%,2.9%,11.9%
O=C(Oc1ccc(Cl)c2cccnc12)c1cccc([N+](=O)[O-])c1,i,-9.8%,-2.1%,4.6%[9.22 µM],-16.1%
O=S(=O)(NC1CC1)c1ccc(S(=O)(=O)N2CCCc3ccccc32)cc1,i,23.1µM*,-16.3%,-0.5%,-16.6%
COc1cc(-c2c(OC)cccc2OC)cc2c1OCCN(Cc1cn[nH]c1-c1ccc(Cl)cc1)C2,i,/,/,/,/
CC(C)(C)c1ccc(/C=N/NC(=O)Cc2c[nH]c3ccccc23)cc1,?,25.9µM*,?,3.0%,-12.9%
O=C(O)c1cccc(NS(=O)(=O)c2ccc(Cl)c(C(=O)Nc3cccc([N+](=O)[O-])c3)c2)c1,i,3.7%,0.4%,0.0%,-6.4%
Cc1cc2c(s1)c1cnn(Cc3ccc(F)c(C)c3)c(=O)c1n2C,/,8.0%,-0.1%,/,/
Cc1ncc2c(c1CNS(=O)(=O)N(C)C)CCN(C(=O)/C=C/c1ccccc1)C2,i,/,/,/,/
CCCCC(=O)OCC(=O)[C@H]1[C@H](C)C[C@H]2[C@@H]3C[C@H](F)C4=CC(=O)C=C[C@]4(C)[C@@]3(F)[C@@H](O)C[C@@]21C,i,/,/,/,-14.1%
N#CC1=C(SCC(=O)NC23CC4CC(CC(C4)C2)C3)NC(=O)C(C#N)C12CCCCC2 (configuration not stated),?,14.6µM*,?,0.7%,?
CNC(=O)COc1ccccc1C(=O)Nc1ccc2c(c1)oc1ccccc12,i,7.31µM*,2.0%,-2.0%,?
COc1ccc(-c2csc(NC(=S)NC(=O)c3ccc4ccccc4c3)n2)cc1OC,i,9.2µM*,-14.3%,-1.2%,-14.1%
CCOc1ccccc1N1CC(c2nc3ccccc3n2CCOc2ccc(OC)cc2)CC1=O (configuration not stated),31.6µM*,?,-9.5%,0.2%,?
COc1ccc(S(=O)(=O)N(CC(=O)NC2CC3CCC2C3)c2ccccc2OC)cc1 (configuration not stated),i,-12.9%,0.3%,4.2%,-1.6%
COc1ccc(CCNC(=O)c2cnn(-c3nccc(-c4cccs4)n3)c2C)cc1OC,i,/,/,/,/
COCC(=O)N(CCc1ccccc1)Cc1cc2cc(C)ccc2nc1Cl,i,-0.3%,6.4%,-0.2%,-24.1%
